{"source": "PubChem BioAssay AID1645875", "about": "(National Center for Advancing Translational Sciences (NCATS), 2021)", "note": "Records with an inconclusive call do not appear. Unmarked numbers belong to inactive results. Activity calls are given as the source filed them. Calls come from the whole dose curve; as a rule, active = well fitted inhibition curve with a large enough effect; inconclusive = small, poorly fitted or top-dose-only effect; inactive = no such curve, though single readings can be large or run the other way.", "data": [{"biological_target": "N-terminal Xaa-Pro-Lys N-methyltransferase 1 (Homo sapiens) (UniProt Q9BV86)", "sequence (Q9BV86 whole entry, looked up)": "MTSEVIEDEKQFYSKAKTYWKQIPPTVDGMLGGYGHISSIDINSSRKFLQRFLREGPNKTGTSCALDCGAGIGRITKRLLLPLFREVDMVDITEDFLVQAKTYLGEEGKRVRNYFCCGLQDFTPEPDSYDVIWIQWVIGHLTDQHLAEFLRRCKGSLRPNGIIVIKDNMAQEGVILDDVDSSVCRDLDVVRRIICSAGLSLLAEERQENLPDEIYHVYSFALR", "experiment": "Orthogonal qHTS for Inhibitors of N-terminal methyltransferase 1 (NTMT1): ThioGlo Assay", "details": "NTMT1 SAHH-coupled ThioGlo fluorescence, 30 min; series mostly up to 84.5 µM; activity, negative = inhibition: at the top concentration", "summary_of_the_method": "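ThioGlo3 (15 uM) detects the thiol product formed by SAHH (10 uM) from SAM (100 uM) turnover by 125 nM NTMT1 (all final), with compounds in concentration series. Readings at ex 340/em 450 nm at start and after 30 min at room temperature; data background-normalized.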", "units": {"activity, negative = inhibition": "%"}, "values": [{"smiles": "O=C(NCCN1CCCC1)c1cc(-c2ccc(CN3CCOCC3)cc2)nc2ccc(F)cc12", "Potency": "24.1 µM (active)"}, {"smiles": "CN(C)CCCC1(c2ccc(F)cc2)OCc2cc(C#N)ccc21", "note": "(stereo not given)", "activity, negative = inhibition": 25.7}, {"smiles": "Cc1cccc(NC(=O)c2c(NC(=O)c3ccccc3)sc3c2CCCC3)c1", "activity, negative = inhibition": -8.87}, {"smiles": "Cc1cc(C)nc(NC(=S)N2CCN(c3cccc(S(C)(=O)=O)c3)CC2)c1", "Potency": "12.3 µM (active)"}, {"smiles": "C[C@]12CC[C@@H]3c4ccc(O)c(O)c4CC[C@H]3[C@@H]1CCC2=O", "Potency": "17.5 µM (active)"}, {"smiles": "COc1cc2c(NC3CCN(CC4CCCCC4)CC3)nc(N3CCCCC3)nc2cc1OCCOCCN(C)C", "Potency": "12.3 µM (active)"}, {"smiles": "COc1cc2c(NC3CCN(C)CC3)nc(N3CCCN(C)CC3)nc2cc1OCCCCCN", "Potency": "30.8 µM (active)"}, {"smiles": "COc1cc2c(NC3CCN(C(C)C)CC3)nc(N3CCCN(c4ccccc4)CC3)nc2cc1OCCCN1CCCC1", "Potency": "55.5 µM (active)"}, {"smiles": "CNC(=O)c1ccccc1Nc1cc(Nc2ccc(N3CCOCC3)cc2OC)ncc1C(F)(F)F", "Potency": "8.79 µM (active)"}, {"smiles": "COc1cc2c(NC3CCN(C4CCCCC4)CC3)nc(N3CCCCC3)nc2cc1OCCOCCN(C)C", "Potency": "43.5 µM (active)"}, {"smiles": "O=C(/C=C/c1ccc(O)c(O)c1)OCCc1ccccc1", "Potency": "17.3 µM (active)"}, {"smiles": "Fc1cc(Nc2nc(-c3ccncc3)nc3ccccc23)ccc1N1CCNCC1", "Potency": "21.8 µM (active)"}, {"smiles": "CNCCCOc1cc2nc(N3CCCN(C)CC3)nc(NC3CCN(C)CC3)c2cc1OC", "Potency": "43.5 µM (active)"}, {"smiles": "Cc1cc2c(C(C)C)c(O)c(O)c(C=O)c2c(O)c1-c1c(C)cc2c(C(C)C)c(O)c(O)c(C=O)c2c1O", "Potency": "38.8 µM (active)"}, {"smiles": "COc1cc(N2CCC(N3CCN(C)CC3)CC2)ccc1Nc1ncc(Cl)c(-c2c[nH]c3ccccc23)n1", "Potency": "17.5 µM (active)"}]}]}
